The nature of test [1]: small molecules captured by biotinylated probe aFSTL3 – biochemical, small-molecule microarray, fluorescence 635/667, stem cell growth factor project, primary screen (AID 1064).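 Further: measures binding of the biotinylated anti-FSTL3 antibody to printed compounds.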 The note with it: higher = more signal.
Test [2] in a line: binders from COS7 lysate, DM2A8 probe, primary screen, torsin A project, cell lysate, small-molecule microarray, fluorescence 635/667 (AID 1065). As to conditions: higher = more signal, COS7 lysate expressing mutant human TOR1A.
A short description of test [3]: small molecules captured by biotinylated probe aFGF2 – biochemical, small-molecule microarray, fluorescence 635/667, stem cell growth factor project, primary screen (AID 1067).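 Further: measures binding of biotinylated aFGF2 protein to printed compounds on slides; z-score merges feature fluorescence and signal-to-noise across triplicate slides.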 The note with it: higher = more signal.
A short description of test [4]: small molecules captured by biotinylated probe aFGF10 – biochemical, small-molecule microarray, fluorescence 635/667, stem cell growth factor project, primary screen (AID 1071).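 Further: score merges 667 nm spot intensity and signal to noise from triplicate slides.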 The note with it: higher = more signal.
Test [5] has as its target Neurogenic locus notch homolog protein 2 (Homo sapiens) (UniProt Q04721). The test can be described thus: small molecules binding Notch2 protein – biochemical, small-molecule microarray, 635 nm fluorescence, stem cell growth factors, primary screen (AID 1073). As to conditions: higher = more signal.
For test [6], the target named is Pro-neuregulin-1, membrane-bound isoform (Homo sapiens) (UniProt Q02297). Kind of test: small molecules binding neuregulin-1 protein – biochemical, small-molecule microarray, fluorescence 635/667, psychiatric disease protein project, primary screen (AID 1075).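 Further: score combines 667 nm spot fluorescence with signal to noise.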 As to conditions: NRG1 binding, 635 nm fluorescence, higher = more signal.
Test [7] has as its system Neuregulin-1 EGF-like domain. The test can be described thus: small molecules binding NRG1 EGF domain – biochemical, small-molecule microarray, 635 nm fluorescence, primary screen (AID 1081).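 Further: binding of the protein to compounds printed on small-molecule microarray slides.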 The note with it: higher = more signal.
Test [8] in a line: FRG1 expression reporter modulators in myotubes – cell-based, C2C12 myotubes, firefly/Renilla luciferase, luminescence, FRG1 inhibition for FSHD, primary screen (AID 1084). The note with it: FRG1 promoter luciferase, higher = more signal, called active from +8 up or from −8 down.
Test [9] can be described thus: small molecules captured by biotinylated probe aFST – biochemical, small-molecule microarray, fluorescence 635/667, stem cell growth factor project, primary screen (AID 1086).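 Further: score merges 667 nm fluorescence with signal-to-noise of each printed compound spot.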 The note with it: higher = more signal.
Test [10] in a line: binders of probe aHhip on microarray, primary screen, stem cell growth factor project, biochemical, small-molecule microarray, fluorescence 635/667 (AID 1087).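 Further: score merges spot fluorescence at 667nm with spot signal to noise ratio.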 The note with it: higher = more signal.

Molecules are shown by their SMILES. Calls of active or inactive are those of the source.

Neurogenic locus notch homolog protein 2 (Homo sapiens), sequence (Q04721 whole entry, looked up, canonical isoform): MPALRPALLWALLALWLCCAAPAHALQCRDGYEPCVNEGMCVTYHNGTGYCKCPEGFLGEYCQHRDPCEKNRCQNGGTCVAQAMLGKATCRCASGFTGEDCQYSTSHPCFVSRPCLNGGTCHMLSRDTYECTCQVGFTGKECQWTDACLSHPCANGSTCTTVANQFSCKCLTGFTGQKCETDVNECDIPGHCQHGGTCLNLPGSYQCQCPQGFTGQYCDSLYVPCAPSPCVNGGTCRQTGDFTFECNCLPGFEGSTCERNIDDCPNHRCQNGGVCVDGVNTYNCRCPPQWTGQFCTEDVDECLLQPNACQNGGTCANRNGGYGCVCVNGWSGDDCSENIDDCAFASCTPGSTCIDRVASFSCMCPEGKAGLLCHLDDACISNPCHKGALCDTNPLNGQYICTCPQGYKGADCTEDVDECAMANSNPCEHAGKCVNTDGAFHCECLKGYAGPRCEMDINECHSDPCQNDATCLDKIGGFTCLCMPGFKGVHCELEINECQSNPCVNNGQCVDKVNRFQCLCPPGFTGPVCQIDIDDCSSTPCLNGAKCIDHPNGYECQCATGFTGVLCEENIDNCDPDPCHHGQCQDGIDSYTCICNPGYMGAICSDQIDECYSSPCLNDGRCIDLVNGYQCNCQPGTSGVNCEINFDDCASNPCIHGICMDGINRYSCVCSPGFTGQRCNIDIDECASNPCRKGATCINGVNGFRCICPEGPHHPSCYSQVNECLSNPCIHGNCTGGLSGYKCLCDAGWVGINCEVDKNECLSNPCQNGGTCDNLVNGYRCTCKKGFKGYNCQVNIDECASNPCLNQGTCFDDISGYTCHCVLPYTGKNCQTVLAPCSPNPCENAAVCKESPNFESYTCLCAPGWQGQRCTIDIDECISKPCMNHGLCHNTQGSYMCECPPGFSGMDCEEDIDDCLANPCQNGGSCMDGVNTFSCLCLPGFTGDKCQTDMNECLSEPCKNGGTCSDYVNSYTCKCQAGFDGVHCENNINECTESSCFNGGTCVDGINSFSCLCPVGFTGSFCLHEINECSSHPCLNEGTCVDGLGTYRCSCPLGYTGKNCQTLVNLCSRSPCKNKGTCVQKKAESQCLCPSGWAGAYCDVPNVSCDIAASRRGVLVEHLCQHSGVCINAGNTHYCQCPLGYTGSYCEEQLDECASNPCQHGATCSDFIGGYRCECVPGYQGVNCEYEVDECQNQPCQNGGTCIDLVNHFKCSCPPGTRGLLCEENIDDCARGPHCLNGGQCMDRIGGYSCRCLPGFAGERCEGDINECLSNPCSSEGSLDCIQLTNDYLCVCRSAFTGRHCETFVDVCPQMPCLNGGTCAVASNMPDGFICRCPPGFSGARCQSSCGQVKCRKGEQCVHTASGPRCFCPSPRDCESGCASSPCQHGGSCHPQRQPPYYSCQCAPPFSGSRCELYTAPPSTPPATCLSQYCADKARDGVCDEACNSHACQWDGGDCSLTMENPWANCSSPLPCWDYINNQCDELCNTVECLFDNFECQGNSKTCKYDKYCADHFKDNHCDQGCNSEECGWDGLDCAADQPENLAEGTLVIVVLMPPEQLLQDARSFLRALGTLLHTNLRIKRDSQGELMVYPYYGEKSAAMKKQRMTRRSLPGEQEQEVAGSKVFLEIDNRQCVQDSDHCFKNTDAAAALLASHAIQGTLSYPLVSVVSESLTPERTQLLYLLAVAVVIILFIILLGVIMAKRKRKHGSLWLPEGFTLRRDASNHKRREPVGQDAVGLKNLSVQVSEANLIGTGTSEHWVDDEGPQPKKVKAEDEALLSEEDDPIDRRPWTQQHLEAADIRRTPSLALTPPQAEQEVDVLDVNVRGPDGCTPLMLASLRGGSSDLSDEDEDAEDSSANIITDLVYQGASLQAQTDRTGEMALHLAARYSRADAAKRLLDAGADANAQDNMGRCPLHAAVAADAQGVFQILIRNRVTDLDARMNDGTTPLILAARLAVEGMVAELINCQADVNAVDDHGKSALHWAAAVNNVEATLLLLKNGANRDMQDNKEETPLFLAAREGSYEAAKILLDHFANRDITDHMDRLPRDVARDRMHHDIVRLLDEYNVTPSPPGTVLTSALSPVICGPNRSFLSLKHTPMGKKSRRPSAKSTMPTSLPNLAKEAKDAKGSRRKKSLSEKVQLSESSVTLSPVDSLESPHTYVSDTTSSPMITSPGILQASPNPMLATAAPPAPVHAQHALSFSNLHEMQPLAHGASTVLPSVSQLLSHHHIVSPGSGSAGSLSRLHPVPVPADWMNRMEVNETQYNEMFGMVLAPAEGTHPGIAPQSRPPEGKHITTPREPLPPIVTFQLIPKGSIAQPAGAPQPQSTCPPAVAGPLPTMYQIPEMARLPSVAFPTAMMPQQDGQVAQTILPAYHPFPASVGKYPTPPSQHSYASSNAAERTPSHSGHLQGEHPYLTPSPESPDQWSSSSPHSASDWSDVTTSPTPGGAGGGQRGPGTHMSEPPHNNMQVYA
Pro-neuregulin-1, membrane-bound isoform (Homo sapiens), sequence (Q02297 whole entry, looked up, the tested form may be a part, canonical isoform): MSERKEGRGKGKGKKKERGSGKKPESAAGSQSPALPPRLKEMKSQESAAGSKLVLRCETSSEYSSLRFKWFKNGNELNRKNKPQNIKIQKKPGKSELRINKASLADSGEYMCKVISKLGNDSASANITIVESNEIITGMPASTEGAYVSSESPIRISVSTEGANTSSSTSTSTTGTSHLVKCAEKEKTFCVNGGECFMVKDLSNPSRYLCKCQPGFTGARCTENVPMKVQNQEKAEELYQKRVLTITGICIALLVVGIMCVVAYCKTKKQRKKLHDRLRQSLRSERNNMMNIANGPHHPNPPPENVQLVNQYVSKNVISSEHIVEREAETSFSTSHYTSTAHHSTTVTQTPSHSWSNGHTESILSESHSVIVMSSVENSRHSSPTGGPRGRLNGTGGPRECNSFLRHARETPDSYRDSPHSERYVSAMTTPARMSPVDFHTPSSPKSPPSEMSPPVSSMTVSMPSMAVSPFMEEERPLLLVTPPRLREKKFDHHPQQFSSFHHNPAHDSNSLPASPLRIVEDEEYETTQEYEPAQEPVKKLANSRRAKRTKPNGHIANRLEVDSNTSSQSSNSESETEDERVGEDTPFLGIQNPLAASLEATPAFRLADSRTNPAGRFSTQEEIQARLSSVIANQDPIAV

With `C#CCCCON=C1C[C@@H](O)[C@@H](O)[C@@H]2[C@@H]3C(=O)N(c4ccc(F)cc4F)C(=O)[C@@H]3CC[C@H]12`, the composite z-score was -0.381 in test [1]; 0.872 in [2]; -0.0788 in [3]; 0.216 in test [4]; 0.342 in test [5]; 0.454 in test [6]. The composite z-score in test [7] stood at 0.765; in test [9], 0.326; in test [10], 0.0373. Besides, the z-score in [8] was -1.17 (inactive).
Regarding `CCOC(=O)C1=NO[C@]2(C=C(Br)C3(OCCCO3)[C@H]3O[C@H]32)C1`, the composite z-score in [1] is 0.0733; in [2] it was 2.19; in [3] it was -0.116; in test [4] it was -0.229; in test [5] it was -0.212; in test [6], -0.722. In addition, the composite z-score in [7] was -0.208; in [9], -0.132; in test [10] it was -0.0726. Besides, the z-score in test [8] was 0.293 (inactive).
Consider `CCOC(=O)[C@H](CC(C)C)NC(=O)CCC1CC(OC(=O)NCc2cccc3ccccc23)CC2(CCCC(COC(=O)NCCCN3CCCC3=O)O2)O1` (stereo not given in full), for which the composite z-score in test [1] was -0.494; in test [2], 0.129; in test [3], -0.131; in test [4] it was 0.208; in test [5], 0.755; in test [6] it was 0.466. Further, the composite z-score in test [7] is 0.953; in test [9], 0.253; in test [10] it was -0.212. Besides, the z-score in test [8] was 1.74 (inactive).
Consider `CCOC(=O)[C@H](CC(C)C)NC(=O)CCC1CC(OC(=O)NCc2cccc3ccccc23)CC2(CCCC(COC(=O)NCC3CCCCC3)O2)O1` (stereo not given in full), for which the composite z-score was -0.338 in test [1]; 0.194 in test [2]; -0.0744 in [3]; 0.54 in test [4]; 0.763 in test [5]; 0.589 in test [6]. Moreover, the values for the composite z-score in test [7], in test [9] and in test [10] were 0.907, 0.615 and 0.0623, respectively. For the same molecule, the z-score in test [8] is 0.791 (inactive).
Take `CO[C@@H]1COC(=O)[C@@H]2CCCN2C(=O)[C@@H](C)COC(=O)CC=C[C@H]1C`: the composite z-score in test [1] is -0.776; in [2] it was 0.313; in [3], -0.122; in test [4], 0.397; in [5] it was 0.5; in test [6], 0.0187. The composite z-score in test [7] came out at 1.02; in test [9], 0.271; in [10] it was 0.607. Moreover, in test [8], the z-score was 0.719 (inactive).
With `CCCCC#C[C@@H]1C=C[C@H](OC(C)=O)[C@@H](COC(C)=O)O1`, the composite z-score in test [1] is -0.515; in [2], 0.37; in [3] it was -0.112; in test [4], 0.319; in test [5], 0.617; in test [6] it was 0.304. For the same molecule, the composite z-score was 0.0329 in test [7], 0.0643 in test [9] and -0.134 in test [10]. For the same molecule, the z-score in [8] was -1.28 (inactive).
As to `CC(=O)OC[C@H]1OC(ON=CC[C@@H]2C=C[C@H](OC(C)=O)[C@@H](COC(C)=O)O2)[C@H](OC(C)=O)[C@@H](OC(C)=O)[C@@H]1OC(C)=O` (stereo not given in full), the composite z-score in test [1] was -0.314; in test [2], 0.585; in test [3], -0.076; in [4], 0.398; in test [5], 0.94; in test [6], -0.555. In addition, the results for the composite z-score in [7], in test [9] and in test [10] were -0.595, 0.52 and 0.0972, respectively. Further, in [8], the z-score is -0.0946 (inactive).
For the molecule `COCOc1ccc(Br)cc1C(=O)[C@@H]1O[C@H]1c1cccc(OC)c1`, the composite z-score in [1] is -0.305; in [2], -0.0196; in test [3], -0.122; in test [4], 0.204; in [5], 0.333; in test [6], -0.268. Moreover, the composite z-score is 0.287 in [7], -0.0156 in [9] and -0.202 in test [10]. The z-score in test [8] is -0.0714 (inactive).
Consider `CCOC(=O)CCN1C(=O)[C@H]2[C@H]3[C@H](O)[C@H](O)CC(=NOCC(C)C)[C@H]3CC[C@H]2C1=O`, for which the composite z-score in [1] was 0.185; in test [2], 0.0849; in test [3], -0.0232; in test [4], 0.125; in test [5] it was -0.131; in [6], -0.312. For the same molecule, the composite z-score in test [7] is 0.176; in test [9] it was 0.349; in [10], -0.264. Besides, the z-score in test [8] was 0.813 (inactive).
With `O=C1CCCC=C1C(CCc1ccccc1)OC(=O)c1ccc(Br)cc1` (stereo not given), the composite z-score in [1] was -0.351; in [2], 0.0329; in test [3], -0.0841; in [4], 0.335; in [5], 0.047; in [6], -0.532. The composite z-score in [7] is -0.529; in test [9], -0.205; in [10], -0.137. Besides, in test [8], the z-score is 3.31 (inactive).
For `O=C1[C@H]2[C@H]3[C@H](O)[C@H](O)CC(=NOCc4ccccc4)[C@@H]3CC[C@H]2C(=O)N1Cc1ccc2c(c1)OCO2`, the composite z-score in test [1] was -0.138; in test [2], -0.247; in [3] it was -0.0583; in test [4] it was 0.321; in test [5], 0.376; in test [6], 0.299. Besides, the composite z-score in test [7] was -0.0604; in test [9] it was 0.357; in test [10] it was 0.0922. The z-score in [8] was 1.1 (inactive).
As for `CCC(=O)[C@@]1(O)C(=O)N2C(=C3C(=O)OCC[C@@H]31)N(Cc1ccccc1)C(C)=C(C(=O)OC)[C@H]2c1ccccc1`, the composite z-score was -0.268 in test [1]; 0.364 in test [2]; -0.167 in test [3]; 0.342 in test [4]; 0.355 in [5]; -0.13 in [6]. The composite z-score in test [7] was 0.0811; in [9], 0.179; in test [10], 0.176. Also, the z-score in [8] was 0.105 (inactive).
For `O=C(C=Cc1ccc2c(c1)OCO2)c1ccc(F)cc1`, the composite z-score in test [1] was -0.0346; in test [2] it was 0.668; in test [3] it was 0.0173; in test [4], 0.3; in [5] it was -0.207; in [6] it was -0.204. Further, the composite z-score in [7] was -0.0248; in [9] it was 0.348; in test [10] it was -0.0994. Moreover, in [8], the z-score was 0.964 (inactive).
In the case of `CO[C@H]1COC(=O)[C@@H](C)COC(=O)[C@H](COCc2ccccc2)NC(=O)CC=C[C@H]1C`, the composite z-score in [1] was -0.325; in [2] it was 1.45; in [3], -0.156; in test [4], -0.607; in test [5], -1.58; in test [6], -1.19. In addition, the composite z-score was -1.43 in test [7], 0.1 in [9] and -0.0672 in test [10]. Moreover, the z-score in test [8] is -0.335 (inactive).
With `O=C1[C@H]2[C@H]3[C@H](O)[C@H](O)CC(=NOC[C@@H](O)COCc4ccco4)[C@@H]3CC[C@H]2C(=O)N1C[C@@H]1CCCO1`, the composite z-score was -0.861 in test [1]; 2.29 in test [2]; -0.213 in [3]; -0.32 in [4]; -0.323 in [5]; -0.271 in test [6]. In addition, the composite z-score is 1.22 in test [7], -0.14 in [9] and 0.0139 in test [10]. The z-score in test [8] was -0.218 (inactive).
Turning to `CCCNC(=O)OC[C@H]1O[C@H](CCON=C(C)CCN2CCc3nc(CC)c(CC)cc3C2)C=C[C@@H]1Oc1ccc(OC)cc1`, the composite z-score is -0.343 in [1]; 1.59 in test [2]; -0.129 in test [3]; -0.0187 in [4]; 0.0329 in test [5]; 0.51 in [6]. Further, the composite z-score was 0.428 in [7], -0.0665 in [9] and 0.5 in test [10]. Besides, the z-score in test [8] is 0.31 (inactive).
Regarding `CO[C@H]1COC(=O)CC=C[C@H](C)[C@@H](OC)COC(=O)[C@@H](C)NC(=O)CC=C[C@@H]1C`, the composite z-score in [1] was -0.548; in test [2], 1.9; in test [3] it was -0.177; in [4], 0.0365; in test [5], -0.411; in test [6], -0.255. The composite z-score in test [7] is 0.515; in [9] it was -0.251; in [10], -0.196. Further, in test [8], the z-score is 0.447 (inactive).

The record behind these values is PubChem BioAssay.
